The source of these data is PubChem BioAssay (Tox21).

Molecules are shown by their SMILES. Several values for one entry are separate records, joined by “and”; a condition that tells them apart may be missing. Identical values can stand only once. Inconclusive results are not listed. More than one record can exist for a structure, and the calls need not agree. Activity calls are given as the source filed them. Unless noted, calls come from the whole dose curve; as a rule, active = well fitted curve in the direction sought with a large enough effect in the repeat runs; inconclusive = weak or mixed curves; inactive = no such curve, though single readings can be large; an effect the other way counts as inactive or inconclusive.

The target in experiment [1] is Thyrotropin receptor (Homo sapiens) (UniProt P16473). The experiment is described as follows: qHTS assay to identify small molecule antagonists of the thyroid stimulating hormone receptor (TSHR) signaling pathway (AID 1259385; calls by dose curve; note: nearly all actives have a fitted effect of over 20% in size). Put shortly: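 TSHR-HEK293 cells were plated and held 18 h at 37C/5% CO2, then given compound plus Ro20-1724 and stimulated with TSH at 1.5 ng/mL final. After 30 min at room temperature, cAMP was detected with cAMP-d2/anti-cAMP-cryptate (1 h) by fluorescence.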
(qHTS replaces the single test concentration by a dilution series.)

Experiment [2] in a line: qHTS assay to identify small molecule agonists of the estrogen receptor alpha (ER-alpha) signaling pathway in the presence of an antagonist - cell viability counter screen (AID 1259386).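 Note: cells exposed to compounds for 22 h at 37 °C before the viability read; nearly all actives have a fitted effect of over 30% in size.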 Note: potency is the fitted concentration of half-maximal effect. The gist of the method:
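Viability counter screen using VM7Luc4E2 (full-length ER-alpha, four ERE-luciferase). The cells were treated with compounds alongside ICI-182,780 10.0nM for 22hr, and live-cell protease fluorescence was quantified with CellTiter-Fluor.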

For experiment [3], the target named is Progesterone receptor (Homo sapiens) (UniProt P06401). The experiment is described as follows: qHTS assay to identify small molecule antagonists of the progesterone receptor (PR) signaling pathway (AID 1346795; active = well fitted inhibition curve with a large enough effect in the signal ratio in the repeat runs, not every such curve was filed as active; the % refers to the signal ratio). The gist of the method: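 PR-UAS-bla HEK293T cells carrying a UAS-driven beta-lactamase reporter were plated in medium with 2% charcoal-stripped FBS and rested 6 hr at 37C. Compounds were added with 1 nM R5020 (final) for 16 hr, then FRET substrate loaded 2 hr at room temperature.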

Experiment [4] can be described thus: qHTS assay to identify small molecule antagonists of the progesterone receptor (PR) signaling pathway - cell viability counter screen (AID 1346798). Note: series mostly up to about 92 µM; nearly all actives have a fitted effect of over 50% in size. The gist of the method: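 PR-UAS-bla HEK293T cells in medium with 2% charcoal-stripped FBS were treated with compounds plus R5020 for 16 hr at 37C. Cell viability was then read by CellTiter-Glo luminescence after 30 min at room temperature in the same wells.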

Experiment [5] can be described thus: qHTS assay to identify small molecule agonists of the progesterone receptor (PR) signaling pathway - cell viability counter screen (AID 1346799; calls by dose curve; note: nearly all actives have a fitted effect of over 45% in size). The gist of the method: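 PR-UAS-bla HEK293T cells, 3,000 per well in medium with 2% charcoal-stripped FBS, were preincubated 6 hr at 37C, then exposed to compounds for 16 hr; viability was read as CellTiter-Glo luminescence after 30 min at room temperature.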

The nature of experiment [6]: qHTS assay to identify small molecule antagonists of the TGF-beta/Smad signaling pathway - cell viability counter screen (AID 1346824). Note: nearly all actives have a fitted effect of over 50% in size. The gist of the method: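 SBE-bla HEK 293T cells were plated overnight at 37 C, then given compounds in DMSO plus TGF-beta1 (added as 0.25 ng/mL solution) for 5 hr. After the bla read, CellTiter-Glo was added to the same wells and luminescence read after 30 min at room temperature.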

A short description of experiment [7]: qHTS assay to identify small molecule agonists of the TGF-beta/Smad signaling pathway (AID 1346859; active = well fitted activation curve with a large enough effect in the signal ratio in the repeat runs, not every such curve was filed as active; the % refers to the signal ratio; note: series mostly up to about 77 µM). Put shortly:
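HEK 293T cells stably carrying a beta-lactamase reporter driven by the Smad binding element were seeded overnight, exposed to DMSO-dissolved compounds for 5 hr at 37 C, 5% CO2, then loaded with FRET substrate for 2 hr at room temperature.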

The target in experiment [8] is Thyrotropin-releasing hormone receptor (Homo sapiens) (UniProt P34981). Kind of experiment: qHTS assay to identify small molecule antagonists of the thyrotropin-releasing hormone receptor (TRHR) signaling pathway (AID 1346877; active = well fitted inhibition curve with a large enough effect in the repeat runs, not every such curve was filed as active; note: series mostly up to about 51 µM). The gist of the method: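 Following an 18 h incubation at 37 °C and a 2 h calcium dye load, TRHR-HEK293 cells were exposed to compound (5 min, room temperature) and challenged with TRH, 1 nM final.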

For experiment [9] the target is unchanged. The experiment is described as follows: qHTS assay to identify small molecule agonists of the thyrotropin-releasing hormone receptor (TRHR) signaling pathway (AID 1346891; calls by dose curve; note: series mostly up to about 58 µM). Put shortly: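 TRHR-expressing HEK293 cells were plated 18 h at 37 °C/5% CO2, loaded with calcium dye 2 h at 37 °C, then given compound in DMSO; fluorescence was read kinetically for 3 min at 1 s intervals.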

Experiment [10] can be described thus: Human pregnane X receptor (PXR) small molecule agonists, qHTS cell viability counter screen (AID 1346977). Note: nearly all actives have a fitted effect of over 50% in size. Note: potency is the fitted concentration of half-maximal effect. The gist of the method:
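PXR-Luc HepG2 cells in medium with 5% charcoal-stripped FBS were pre-incubated 5hr, then exposed to compounds for 24hr at 37C. Viability was read in the same wells by CellTiter-Fluor fluorescence, reagent added after 23hr with a 1hr incubation.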

A short description of experiment [11]: Caspase-3/7 induction in HepG2 cells by small molecules, qHTS assay (AID 1346978). Note: nearly all actives have a fitted effect of over 15% in size. Put shortly:
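Wild-type HepG2 cells (2,000/well) were settled 5 h at 37 C, 5% CO2, then exposed to compounds in DMSO for 17 h. Caspase-3/7 activity was read by luminescence 30 min after adding Caspase-Glo 3/7 reagent at room temperature.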

Experiment [12] is described as follows: Caspase-3/7 induction in CHO-K1 cells by small molecules, qHTS cell viability counter screen (AID 1346979). Note: nearly all actives have a fitted effect of over 35% in size. Note: potency is the fitted concentration of half-maximal effect. The gist of the method: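 Wild-type CHO-K1 cells were seeded at 1,500 per well, rested 5hr at 37 C, then exposed to compounds in DMSO. After 16hr, CellTiter-Fluor reagent was added and fluorescence read 1hr later as the viability measure.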
Experiment [13] in a line: Caspase-3/7 induction in CHO-K1 cells by small molecules, qHTS assay (AID 1346980). Note: nearly all actives have a fitted effect of over 15% in size. Put shortly: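 Wild-type cells were seeded at 1,500 per well and settled 5 hr at 37 C, 5% CO2, then exposed to DMSO-dissolved compounds for 17 hr. Caspase-Glo 3/7 reagent was added, and luminescence was read after 30min at room temperature.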
Experiment [14] can be described thus: Caspase-3/7 induction in HepG2 cells by small molecules, qHTS cell viability counter screen (AID 1346981). Note: nearly all actives have a fitted effect of over 30% in size. Note: potency is the fitted concentration of half-maximal effect. The gist of the method:
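Viability determined by CellTiter-Fluor fluorescence in HepG2 wells also used for the luminescent Caspase-Glo 3/7 read. Compounds were present for 16 hr at 37 C, 5% CO2 before reagent addition.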

Experiment [15] concerns the target Nuclear receptor subfamily 1 group I member 2 (Rattus norvegicus) (UniProt Q9R1A7). Kind of experiment: Rat pregnane X receptor (rPXR) activation by small molecules, qHTS assay (AID 1346983). Note: nearly all actives have a fitted effect of over 20% in size. The note with it: rPXR luciferase reporter cells, One-Glo luminescence, 24 h; stronger effect = higher value. Put shortly: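 Cell-based rPXR luciferase reporter assay, 2,000 cells per well, rested 5hr at 37 C before compound addition in DMSO, then 24 hr at 37 C. One-Glo reagent was added and luminescence read after 30 min at room temperature.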

Experiment [16] deals with Nuclear receptor subfamily 1 group I member 2 (Homo sapiens) (UniProt O75469). The experiment is described as follows: CYP3A4 induction through human pregnane X receptor (PXR) by small molecules, qHTS assay (AID 1346984). Note: nearly all actives have a fitted effect of over 40% in size. Put shortly:
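Readings come from a luciferase reporter: DPX-2 cells, which are HepG2 cotransfected with PXR and a CYP3A4-promoter construct, were exposed to test compounds for 24 h at 37C before One-Glo detection.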

The target is the same in experiment [17]. The experiment is described as follows: Human pregnane X receptor (PXR) activation by small molecules, qHTS assay (AID 1346985). Note: nearly all actives have a fitted effect of over 40% in size. Note: potency is the fitted concentration of half-maximal effect. Put shortly: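 DPX-2 cells (HepG2 co-transfected with a PXR response element and a CYP3A4-promoter luciferase construct) were seeded at 2,000 per well, rested 5 hr at 37C, then exposed to DMSO-dissolved compounds for 24 hr. Activation was read as luciferase luminescence.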

Experiment [18] is described as follows: qHTS assay to identify small molecule agonists of the TGF-beta/Smad signaling pathway - cell viability counter screen (AID 1346829). Note: top concentration of the series differs between compounds; nearly all actives have a fitted effect of over 45% in size. The gist of the method:
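Here the cytotoxicity of library compounds is measured in SBE-bla HEK 293T cells treated for 5 hr, using CellTiter-Glo added to wells already read for the beta-lactamase reporter.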

Experiment [19] has as its target Nuclear receptor subfamily 1 group I member 2 (Homo sapiens) (UniProt O75469). Kind of experiment: Human pregnane X receptor (PXR) small molecule agonists, qHTS assay (AID 1346982). Note: nearly all actives have a fitted effect of over 35% in size. Note: potency is the fitted concentration of half-maximal effect. Put shortly: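 Compound-induced hPXR transactivation of a CYP3A4 luciferase reporter was scored in HepG2 PXR-Luc cells over 24 hr at 37 C, 5% CO2, by luminescence.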
Experiment [20] deals with Progesterone receptor (Homo sapiens) (UniProt P06401). The experiment is described as follows: qHTS assay to identify small molecule agonists of the progesterone receptor (PR) signaling pathway (AID 1346784; calls by dose curve; note: nearly all actives have a fitted effect of over 30% in size). Put shortly:
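PR-UAS-bla HEK 293T cells carrying a UAS-driven beta-lactamase reporter were seeded in medium with 2% charcoal-stripped FBS, preincubated 6 hr at 37C, then exposed to compounds in DMSO for 16 hr; agonism was read by LiveBLAzer B/G FRET fluorescence.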
% is set by controls: 0 for no effect and ±100 for the full control effect.

Progesterone receptor (Homo sapiens), sequence (P06401 whole entry, looked up): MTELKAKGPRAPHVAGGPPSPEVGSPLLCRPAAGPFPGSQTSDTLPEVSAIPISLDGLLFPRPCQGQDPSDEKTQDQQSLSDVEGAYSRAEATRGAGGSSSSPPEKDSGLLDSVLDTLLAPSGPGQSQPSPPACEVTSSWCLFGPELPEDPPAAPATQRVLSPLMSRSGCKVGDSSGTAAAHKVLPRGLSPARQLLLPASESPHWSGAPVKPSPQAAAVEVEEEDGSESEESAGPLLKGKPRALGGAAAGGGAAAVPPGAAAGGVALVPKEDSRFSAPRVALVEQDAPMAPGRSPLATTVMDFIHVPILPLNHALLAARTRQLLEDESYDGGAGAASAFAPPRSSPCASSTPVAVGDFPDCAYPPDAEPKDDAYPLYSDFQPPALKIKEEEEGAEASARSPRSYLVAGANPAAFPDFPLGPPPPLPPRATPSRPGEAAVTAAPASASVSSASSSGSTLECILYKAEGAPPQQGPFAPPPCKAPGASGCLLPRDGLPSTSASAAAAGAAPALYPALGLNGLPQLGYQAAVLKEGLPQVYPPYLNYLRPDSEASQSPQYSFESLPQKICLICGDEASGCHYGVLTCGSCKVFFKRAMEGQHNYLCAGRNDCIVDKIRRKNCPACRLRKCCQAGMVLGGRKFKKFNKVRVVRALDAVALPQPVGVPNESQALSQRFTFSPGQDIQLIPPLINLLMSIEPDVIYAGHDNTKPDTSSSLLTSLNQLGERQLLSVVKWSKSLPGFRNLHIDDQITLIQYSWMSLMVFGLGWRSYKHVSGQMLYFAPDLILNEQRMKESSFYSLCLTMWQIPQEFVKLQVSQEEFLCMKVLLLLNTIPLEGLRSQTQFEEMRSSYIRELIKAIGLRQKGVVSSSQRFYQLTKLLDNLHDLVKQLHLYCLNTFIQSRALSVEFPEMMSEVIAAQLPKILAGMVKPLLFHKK
Nuclear receptor subfamily 1 group I member 2 (Homo sapiens), sequence (O75469 whole entry, looked up): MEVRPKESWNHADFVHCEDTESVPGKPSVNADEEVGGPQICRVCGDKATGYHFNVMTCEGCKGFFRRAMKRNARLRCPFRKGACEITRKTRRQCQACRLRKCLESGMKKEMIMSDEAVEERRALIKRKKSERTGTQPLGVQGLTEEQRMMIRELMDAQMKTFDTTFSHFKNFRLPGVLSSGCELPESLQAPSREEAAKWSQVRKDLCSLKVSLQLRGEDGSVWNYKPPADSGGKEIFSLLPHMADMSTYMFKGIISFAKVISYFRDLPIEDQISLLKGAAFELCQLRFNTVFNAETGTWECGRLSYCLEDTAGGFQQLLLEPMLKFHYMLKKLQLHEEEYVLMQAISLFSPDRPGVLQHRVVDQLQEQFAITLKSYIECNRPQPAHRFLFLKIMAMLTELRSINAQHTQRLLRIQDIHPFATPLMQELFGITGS
Thyrotropin-releasing hormone receptor (Homo sapiens), sequence (P34981 whole entry, looked up): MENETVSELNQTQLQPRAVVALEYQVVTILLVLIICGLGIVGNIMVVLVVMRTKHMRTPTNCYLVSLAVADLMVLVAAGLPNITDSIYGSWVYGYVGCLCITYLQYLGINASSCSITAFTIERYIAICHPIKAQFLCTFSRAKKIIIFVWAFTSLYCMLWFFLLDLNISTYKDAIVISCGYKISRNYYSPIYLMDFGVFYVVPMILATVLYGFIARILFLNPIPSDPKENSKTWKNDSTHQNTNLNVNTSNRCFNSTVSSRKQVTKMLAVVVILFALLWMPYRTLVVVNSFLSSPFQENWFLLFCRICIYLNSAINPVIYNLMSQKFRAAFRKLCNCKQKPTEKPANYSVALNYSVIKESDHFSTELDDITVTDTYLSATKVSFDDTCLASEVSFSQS
Thyrotropin receptor (Homo sapiens), sequence (P16473 whole entry, looked up): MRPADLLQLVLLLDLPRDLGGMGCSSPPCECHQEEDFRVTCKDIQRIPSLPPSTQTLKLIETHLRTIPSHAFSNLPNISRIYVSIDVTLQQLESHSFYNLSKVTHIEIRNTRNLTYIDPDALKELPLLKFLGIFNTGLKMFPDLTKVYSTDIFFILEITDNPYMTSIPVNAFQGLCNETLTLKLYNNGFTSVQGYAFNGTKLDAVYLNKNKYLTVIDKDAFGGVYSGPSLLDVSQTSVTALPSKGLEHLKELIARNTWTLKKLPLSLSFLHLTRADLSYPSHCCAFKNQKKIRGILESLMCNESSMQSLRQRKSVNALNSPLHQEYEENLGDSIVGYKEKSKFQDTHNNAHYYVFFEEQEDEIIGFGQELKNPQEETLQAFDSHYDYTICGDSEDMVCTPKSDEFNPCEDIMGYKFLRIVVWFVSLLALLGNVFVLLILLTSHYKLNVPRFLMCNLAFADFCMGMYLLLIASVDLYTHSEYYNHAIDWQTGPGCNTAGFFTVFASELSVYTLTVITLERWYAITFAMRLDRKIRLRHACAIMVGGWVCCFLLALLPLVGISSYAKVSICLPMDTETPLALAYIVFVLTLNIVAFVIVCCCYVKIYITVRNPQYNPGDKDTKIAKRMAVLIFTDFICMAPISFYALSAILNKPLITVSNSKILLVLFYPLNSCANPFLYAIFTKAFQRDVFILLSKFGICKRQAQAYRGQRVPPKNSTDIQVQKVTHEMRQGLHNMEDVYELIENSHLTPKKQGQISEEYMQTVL
Nuclear receptor subfamily 1 group I member 2 (Rattus norvegicus), sequence (Q9R1A7 whole entry, looked up): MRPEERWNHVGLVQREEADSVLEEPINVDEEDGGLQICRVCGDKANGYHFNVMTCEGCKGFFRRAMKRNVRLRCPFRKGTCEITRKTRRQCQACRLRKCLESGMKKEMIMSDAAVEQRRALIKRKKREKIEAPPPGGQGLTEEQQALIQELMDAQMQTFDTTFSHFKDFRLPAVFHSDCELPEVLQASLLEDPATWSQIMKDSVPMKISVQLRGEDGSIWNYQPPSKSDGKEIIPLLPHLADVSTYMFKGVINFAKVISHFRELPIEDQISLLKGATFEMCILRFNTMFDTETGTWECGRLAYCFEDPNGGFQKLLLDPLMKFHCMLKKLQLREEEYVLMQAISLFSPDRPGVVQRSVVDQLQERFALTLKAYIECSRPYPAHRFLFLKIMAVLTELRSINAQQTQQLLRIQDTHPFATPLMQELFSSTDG

Regarding `C/C=C/c1ccc(OC)cc1`, the outcome in experiment [1], in experiment [3], in experiment [6], in [7], in [8] and in [9] was inactive. Besides, the call in experiment [13] and in experiment [16] was inactive. Further, the Potency result in experiment [2], in experiment [4], in [5], in experiment [10], in experiment [11] and in experiment [12] was “inactive” throughout. For the same molecule, the Potency entry in experiment [14] and in experiment [17] was “inactive” each time. In addition, the max activation in [15] is -1.43% (inactive).

On to `CCCCC(CC)COC(=O)/C=C/c1ccc(OC)cc1` (stereo not drawn), for which the molecule was classed as inactive in experiment [1], in [6], in experiment [7], in experiment [8], in experiment [9] and in experiment [13]. Also, the result in experiment [16] was inactive. The Potency entry in experiment [2], in experiment [4], in [5], in [10], in experiment [11] and in [14] was “inactive” in each case. In addition, the Potency entry in experiment [17] is “inactive”.

Regarding `C[C@]12C=CC(=O)C=C1CC[C@@H]1[C@@H]2[C@@H](O)C[C@@]2(C)[C@H]1CC[C@]2(O)C(=O)CO`, the Potency result in experiment [2], in experiment [4], in [5], in experiment [18], in experiment [10] and in experiment [11] was “inactive” each time. Further, the Potency entry in [12], in experiment [14] and in experiment [17] was “inactive” in each case. The call in [6], in experiment [7] and in experiment [13] was inactive.

Take `O=C(O)CS`: the Potency entry in experiment [2], in experiment [4], in [5], in [18], in experiment [10] and in experiment [11] was “inactive” each time. Further, the Potency result in experiment [14] is “inactive”. The molecule was called inactive in [6], in [7], in experiment [8], in experiment [9] and in experiment [13]. Moreover, the Potency result in experiment [12] was “inactive and 61.6 µM (active)”.

Regarding `CCCCOC(=O)CC(CC(=O)OCCCC)(OC(C)=O)C(=O)OCCCC`, the Potency entry in [2], in experiment [4], in [5], in experiment [10], in [11] and in [12] was “inactive” throughout. Besides, in experiment [14], the Potency result was “inactive”. In addition, the outcome in [3], in experiment [6], in [7], in experiment [8], in [9] and in [13] was inactive. Also, the Potency was 6.68 µM (active) and 12.3 µM (active) and 13.7 µM (active) in experiment [19]; 25.1 µM (active) in experiment [17]. Moreover, in [15], the max activation was 0.822% (inactive).

For `NC(=O)c1cnccn1`, the Potency entry in experiment [2], in [4], in [5], in experiment [18], in experiment [10] and in experiment [11] was “inactive” in each case. Also, the Potency result in experiment [14] and in experiment [19] was “inactive” in each case. Besides, the outcome in [3], in experiment [6], in [7], in experiment [8], in experiment [9] and in experiment [13] was inactive.

With `Cc1cc(=O)n(-c2ccccc2)n1C`, the Potency result in [2], in experiment [20], in experiment [4], in [5], in [18] and in experiment [10] was “inactive” throughout. Also, the Potency entry in experiment [11], in experiment [14] and in experiment [19] was “inactive” throughout. The outcome in experiment [3], in experiment [6], in [7], in experiment [8], in experiment [9] and in experiment [13] was inactive.

Consider `O=C(O)c1[nH]n(-c2ccc(S(=O)(=O)O)cc2)c(=O)c1N=Nc1ccc(S(=O)(=O)O)cc1`, for which the call in experiment [1], in experiment [6], in experiment [7], in [8], in [9] and in [13] was inactive. Further, the Potency in experiment [2] was 29.8 µM (active) and 61.3 µM (active) and 25.5 µM (active); in experiment [10], 39.8 µM (active) and 45.4 µM (active); in experiment [12], 29.8 µM (active) and 48.7 µM (active) and 45.4 µM (active); in experiment [14], 29.8 µM (active) and 27.4 µM (active) and 50.9 µM (active). Also, the Potency entry in experiment [4], in experiment [5], in [11] and in [19] was “inactive” in each case.

Regarding `Nc1ccn([C@H]2CC[C@@H](CO)O2)c(=O)n1`, the molecule was classed as inactive in experiment [1], in experiment [6], in experiment [7], in [8], in [9] and in experiment [13]. Besides, the Potency result in experiment [2], in experiment [4], in experiment [5], in experiment [10], in experiment [11] and in [14] was “inactive” in each case. The Potency entry in experiment [19] is “inactive”.
